For 55 compounds, INHIBITION results are on record in ChEMBL document CHEMBL4513216, “Probing the Open Global Health Chemical Diversity Library for Multistage-Active Starting Points for Next-Generation Antimalarials” (ACS Infect Dis, 2020).

Molecules are shown by their SMILES. Among all 69,000 compounds or so, about 8,600 (12%) showed an effect of 50% or more. The sample holds strong results, similar compounds and a random draw of the others, so the mix is not that of the screen.

The test system of this assay is Plasmodium berghei. Description: Screen against P. berghei liver stage (PbLuc), transformed with Luciferase, at 10uM. The format is functional, HepG2. The note with it: tested at 10 uM.
For `CCc1nn2c(=N)c(C#N)n[nH]c2c1-c1ccc(OC)cc1`, the INHIBITION is 22.9%.

For the compound `CSc1ccc(C(C(=O)O)N2CCC(C(=O)N3CCCC3)CC2)cc1` (stereo not given), the INHIBITION is 43.9%.

Consider `Cn1cc(-c2ncc3c(c2C(=O)O)CCN(CC2CC2)C3)cn1`, for which the INHIBITION amounted to 46.6%.

Take `CCc1nccn1C1CCCN(C(=O)c2ccn(-c3ccccc3)n2)C1` (stereo not given): the INHIBITION is on record as 52.2%.

Regarding `Cc1n[nH]c(C2CN(C(=O)CCCn3cccn3)CCO2)n1` (stereo not given), the INHIBITION is reported as -22.1%.

For `CCCN(CCC)C(=O)c1sc(C)nc1C`, the INHIBITION is -3.14%.

On to `Cc1ccccc1N1CC2(CCCCN2CC2CC2)CC1=O` (stereo not given), for which the INHIBITION turned out to be 5.63%.

With `COc1ccc(CNCC2CN(C3CC3)CCO2)cc1OC` (stereo not given), the INHIBITION is listed as -13.6%.

Turning to `Nc1cccnc1N1CCC(c2ccccc2)CC1`, the INHIBITION is recorded as 6.29%.

For `O=C(c1ccc(S(=O)(=O)N2CCSCC2)cc1)N1CCCCCC1`, the INHIBITION was 24.2%.

On to `CC(=O)NCc1nnc2n1CCN(c1ncnc3c(C)csc13)CC2`, for which the INHIBITION is given as 24.7%.

Take `CCC(=O)N1CCCC1c1nc(N(C)C)ncc1-c1ccc(Cl)cc1` (stereo not given): the INHIBITION is 50.8%.

`Cc1ncc(-c2ccnc(N3CCN(C)CC3)n2)c(-c2cccnc2)n1`: the INHIBITION was 21.9%.

Regarding `Cc1nn(C)c(N2CCOCC2)c1CNCc1ccc(CO)c(F)c1`, the INHIBITION amounted to -35.7%.

Take `Cc1nc(C)n(CC2CN(CCOc3ccc(C#N)cc3)CCO2)n1` (stereo not given): the INHIBITION was found to be 42%.

As to `CCC(CCNCc1cnc(C2CCC2)s1)N1CCCC1=O` (stereo not given), the INHIBITION is given as 53.4%.

On to `Cc1ccccc1CN(C)C(=O)CCc1nc(-c2nnc[nH]2)no1`, for which the INHIBITION is 13.7%.

`CC(C)c1nn(C)c(Cl)c1CNCc1ccc2c(c1)OCO2`: the INHIBITION was 27.8%.

Consider `O=C(c1ccc(NC2CC2)nc1)N1CCCC(n2ccnc2)C1` (stereo not given), for which the INHIBITION is reported as 31.32%.

Regarding `CCN1CCCN(C(=O)c2cnc(OC(C)C)c(Cl)c2)CC1`, the INHIBITION is reported as 60.1%.

In the case of `CC(C)OCCCNC(=O)CS(=O)(=O)Cc1ccc(C(C)C)cc1`, the INHIBITION was 7.67%.

In the case of `NC(=O)NC(=O)CN1CCN(CC2CC2)c2ccccc21`, the INHIBITION worked out at 35.3%.

With `CCN(CC1CCCO1)C(=O)Nc1ccc(OC)c(C)c1` (stereo not given), the INHIBITION is reported as -79.7%.

As to `CCN(CC)c1ncnc2c1CCN(C(=O)Cc1ccccn1)CC2`, the INHIBITION is given as -49.6%.

On to `CCc1[nH]ncc1C(=O)N1CCCN(Cc2nccn2C(C)C)CC1`, for which the INHIBITION came to -33.8%.

Consider `CCCOCC1CCN(C(=O)Cn2ncc(N3CCCC3)cc2=O)C1` (stereo not given), for which the INHIBITION is reported as -13.6%.

Consider `COC(=O)Cn1c(=O)cc(C(F)F)c2c(C)nn(CC(F)F)c21`, for which the INHIBITION is -12.975%.

Consider `COc1cc(CNc2cnn(CCN3CCOCC3)c2)cc(OC)c1`, for which the INHIBITION is 1.74%.

Turning to `O=C1CCC(c2nc(C3CCN(C(=O)Cc4cccs4)CC3)no2)N1` (stereo not given), the INHIBITION worked out at -31.1%.

Take `C[C@H](O)CNc1cc(-c2cn[nH]c2)ncn1`: the INHIBITION was determined as 24.8%.

Turning to `Cc1csc(N(C)C(=O)C(c2c(F)cccc2Cl)N(C)C)n1` (stereo not given), the INHIBITION amounted to 9.04%.

Regarding `CC(=O)Nc1nc(C(=O)Nc2ccc(F)cc2)cs1`, the INHIBITION is 31.1%.

`O=C1N(Cc2ccc(F)c(F)c2)CCCC12CCN(C1CCSCC1)C2` (stereo not given): the INHIBITION was determined as 80.8%.

With `Cc1nnc(CN2CCCC2c2ccsc2)o1` (stereo not given), the INHIBITION is listed as 53.9%.

For `COCCN1CCN(Cc2cnc(C)nc2)CC1`, the INHIBITION is -9.32%.

For the compound `Cc1cc(-c2cc3nc(C)c(C)c(NCC4COCCO4)n3n2)no1` (stereo not given), the INHIBITION is recorded as 8.57%.

In the case of `Cn1nc(C(=O)N2CCCCC2c2nc3cc(F)ccc3[nH]2)ccc1=O` (stereo not given), the INHIBITION came to 11.8%.

Take `CN(Cc1ccncc1)C(CO)c1cccc(Br)c1` (stereo not given): the INHIBITION is given as 4.52%.

With `COCCN1CCN(c2ccc3ccc(C(=O)NC4CC4)cn23)CC1`, the INHIBITION is given as 18.6%.

Turning to `O=C(NCC1CC2(CO1)CN(c1ncccn1)C2)C1CCC1` (stereo not given), the INHIBITION came out at 27.6%.

Consider `COc1c(CNCc2cccnc2N2CCCCC2)c(C)nn1C`, for which the INHIBITION is -91.6%.

For `O=C(CNCCn1cccn1)NCC1(c2ccccc2)CCCC1`, the INHIBITION is -23.9%.

Turning to `COc1ccc2cc(CNCc3c(C)nn(C)c3N(C)C)ccc2c1`, the INHIBITION worked out at 53%.

In the case of `Cc1cnn(CC2CCCN2Cc2c(C)noc2C)c1` (stereo not given), the INHIBITION worked out at 5.983%.

For `Cc1cccc(CN2CC[C@H]3[C@H]2CCN3C(=O)c2cnn(C)c2)n1`, the INHIBITION is -0.554%.

Take `CCOc1ccnc(N2CCN(C(=O)c3ccoc3C)CC2)n1`: the INHIBITION is -13.5%.

Regarding `Cc1n[nH]c(C)c1CCC(=O)N1CCc2c(nc[nH]c2=O)C1`, the INHIBITION is recorded as 10.7%.

With `CN(C(=O)c1cccc2[nH]ncc12)C1CCN(c2ccccn2)CC1`, the INHIBITION was 59.7%.

For `O=C(NCc1ccccc1CN1CCOCC1)Nc1nncs1`, the INHIBITION amounted to -10.4%.

Turning to `Cc1nsc(N2CCN(Cc3cccc(F)c3)CC2)n1`, the INHIBITION was found to be 57.6%.

For the compound `Cc1c(CNC(=O)NCc2cccc(-n3cncn3)c2)cnn1C`, the INHIBITION is reported as -40.4%.

Consider `CN1CCN(C(=O)c2ccc(Cn3cc(Br)cn3)cc2)CC1`, for which the INHIBITION was 30.7%.

On to `O=C(Nc1cccnc1)C1CCCN(c2cc(-n3cccn3)ncn2)C1` (stereo not given), for which the INHIBITION came out at 50.2%.

Turning to `NC(=O)[C@@H]1Cc2ccccc2CN1S(=O)(=O)N1CCCCCC1`, the INHIBITION stood at 32%.

Turning to `CCC(NC(=O)c1nn(C)cc1C(=O)O)c1ccccc1` (stereo not given), the INHIBITION came to 15.9%.
